{"source": "PubChem BioAssay (Tox21)", "note": "Records with an inconclusive call do not appear. Calls of active or inactive are those of the source. The call rests on the fitted dose curve. On the % scale 0 is the no-effect control and ±100 the full control effect; potency means the concentration at half of the fitted maximal effect.", "data": [{"test": "qHTS assay to identify small molecule agonists of the progesterone receptor (PR) signaling pathway - cell viability counter screen (AID 1346799); further: nearly all actives have a fitted effect of over 45% in size", "conditions": "PR-UAS-bla HEK293T viability, CellTiter-Glo luminescence, 16 h; series mostly up to 92.4 µM; activity change, negative = cytotoxicity: at the top concentration", "source_text": "National Center for Advancing Translational Sciences [NCATS]\nNIH Chemical Genomics Center [NCGC]\nU.S. Environmental Protection Agency [EPA]\nNational Institutes of Environmental Health Sciences [NIEHS]\nNational Toxicology Program [NTP]\nU.S. Food and Drug Administration [FDA]\nProgesterone receptor (PR), a nuclear hormone receptor, plays an important role in development, metabolic homeostasis and reproduction. It is activated by the steroid hormone progesterone. Endocrine disrupting chemicals (EDCs) and their interactions with steroid hormone receptors like PR causes disruption of normal endocrine function. To identify the compounds that stimulate PR signaling, a PR-UAS-bla GripTite cell line i.e. PR-UAS-bla HEK293T (Invitrogen, Carlsbad, CA, USA) containing a beta-lactamase reporter gene under the control of an UAS response element was used to screen Tox21 10K compound library. The cytotoxicity of the Tox21 compound library against the PR-bla cell line was tested in parallel by measuring the cell viability using CellTiter-Glo assay in the same wells.\nTox21 Assay Protocol Summary:\nPR-UAS-bla HEK293T cells were dispensed at 3,000 cells/5 uL of assay medium containing 2% charcoal stripped FBS per well into black wall/clear-bottom 1536-well plates using a Multidrop Combi (ThermoFisher Scientific, Waltham, MA) dispenser. After the assay plates were incubated at a 37C and 5% CO2 for 6 hr, 23 nL of compounds dissolved in DMSO, positive controls or DMSO only was transferred to the assay plate by a Pintool station (Kalypsys, San Diego, CA). The plates were incubated at 37C and 5% CO2 for 16 hr. Then 1 uL of LiveBLAzer B/G FRET substrate was added using a Flying Reagent Dispenser (FRD, Aurora Discovery, San Diego, CA), the plates were incubated at room temperature for 2 hours, and fluorescence intensity was measured by an Envision plate reader (PerkinElmer, Shelton, CT). For cell viability readout that measures cytotoxicity, 4 uL/well of CellTiter-Glo reagent was added into the assay plates using a FRD. After 30 min incubation at room temperature, the luminescence intensity in the plates was measured using a ViewLux (PerkinElmer) plate reader.", "values": [{"smiles": "CN1CCN(CCCN2c3ccccc3Sc3ccc(S(=O)(=O)N(C)C)cc32)CC1", "Potency": "6.68 µM (active)"}, {"smiles": "C[N+](C)(C)CCOC(N)=O", "activity change, negative = cytotoxicity": "5.54% [at 42.5 µM] (inactive)"}, {"smiles": "CCCC(=O)O[C@]1(C(=O)COC(=O)CC)CC[C@H]2[C@@H]3CCC4=CC(=O)CC[C@]4(C)[C@H]3[C@@H](O)C[C@@]21C", "activity change, negative = cytotoxicity": "17.2% [at 19 µM] (inactive)"}, {"smiles": "CCCCCC=CCC=CCCCCCCCC(=O)OCC", "activity change, negative = cytotoxicity": "-17.6% [at 42.5 µM] (inactive)"}, {"smiles": "CNCCCC1c2ccccc2C=Cc2ccccc21", "Potency": "10.6 µM (active)"}, {"smiles": "CC(=O)Oc1ccc(C(=C2CCCCC2)c2ccc(OC(C)=O)cc2)cc1", "activity change, negative = cytotoxicity": "-25.1% [at 42.5 µM] (inactive)"}, {"smiles": "COC(OC)(C(=O)c1ccccc1)c1ccccc1", "activity change, negative = cytotoxicity": "2.37% (inactive)"}, {"smiles": "CC#N", "activity change, negative = cytotoxicity": "9.25% (inactive)"}, {"smiles": "Cc1nc2ccccn2c(=O)c1CCN1CCC(C(=O)c2ccc(F)cc2)CC1", "activity change, negative = cytotoxicity": "0.335% [at 42.5 µM] (inactive)"}, {"smiles": "O=C(Nc1ccccc1)Nc1ccccc1", "activity change, negative = cytotoxicity": "-11.4% (inactive)"}, {"smiles": "Nc1nc(Cl)nc2c1ncn2[C@@H]1O[C@H](CO)[C@@H](O)[C@@H]1F", "activity change, negative = cytotoxicity": "9.99% [at 42.5 µM] (inactive)"}, {"smiles": "NC(=O)Nc1ccc(Cl)cc1", "activity change, negative = cytotoxicity": "7.47% (inactive)"}, {"smiles": "CCCCCCCCCCCCCCC[C@H](O)[C@@H](N)CO", "activity change, negative = cytotoxicity": "-9.1% [at 42.5 µM] (inactive)"}, {"smiles": "C/C(=N/NC(=O)c1ccncc1)C(=O)O", "activity change, negative = cytotoxicity": "0.978% [at 42.5 µM] (inactive)"}, {"smiles": "CCCCC(CC)COC(=O)COc1ccc(Cl)cc1C", "note": "(stereo not given)", "activity change, negative = cytotoxicity": "1.05% (inactive)"}, {"smiles": "CN1CCCN=C1/C=C/c1cccs1", "activity change, negative = cytotoxicity": "-1.44% [at 42.5 µM] (inactive)"}, {"smiles": "CC(C)(C)C(=O)O", "activity change, negative = cytotoxicity": "2.31% (inactive)"}, {"smiles": "O=C(O)c1cccc(O)c1", "activity change, negative = cytotoxicity": "-3.42% (inactive)"}, {"smiles": "C[Si]1(C)O[Si](C)(C)O[Si](C)(C)O1", "activity change, negative = cytotoxicity": "-3.89% (inactive)"}, {"smiles": "CCCCCCCC/C=C\\CCCCCCCC(=O)OC", "activity change, negative = cytotoxicity": "15.2% (inactive)"}, {"smiles": "CC[C@H](NC(=O)c1cc(F)ccc1NS(=O)(=O)c1cccc2cccnc12)c1ccccc1", "activity change, negative = cytotoxicity": "-18.1% (inactive)"}, {"smiles": "COC(=O)[C@@H]1CC2=CC(=O)CC[C@]2(C)[C@@]23O[C@@H]2C[C@@]2(C)[C@@H](CC[C@@]24CCC(=O)O4)[C@H]13", "activity change, negative = cytotoxicity": "13.5% [at 42.5 µM] (inactive)"}, {"smiles": "CC(=O)Nc1ccccc1C", "activity change, negative = cytotoxicity": "-12.9% (inactive)"}, {"smiles": "ON(Cc1ccccc1)Cc1ccccc1", "activity change, negative = cytotoxicity": "11.1% (inactive)"}, {"smiles": "CCCCCCCCSCCO", "activity change, negative = cytotoxicity": "-4.01% (inactive)"}, {"smiles": "O=C(O)c1snc(Cl)c1Cl", "activity change, negative = cytotoxicity": "-3.25% (inactive)"}, {"smiles": "CCCCC(=O)O[C@]1(C(=O)CO)CC[C@H]2[C@@H]3CCC4=CC(=O)CC[C@]4(C)[C@H]3[C@@H](O)C[C@@]21C", "activity change, negative = cytotoxicity": "3.14% [at 42.5 µM] (inactive)"}, {"smiles": "CN(C(=O)C(Cl)Cl)c1ccc(OC(=O)c2ccco2)cc1", "activity change, negative = cytotoxicity": "-0.267% [at 42.5 µM] (inactive)"}, {"smiles": "CCCCOC(=O)CCS", "activity change, negative = cytotoxicity": "2.87% (inactive)"}, {"smiles": "OC(CCCN1CCCCC1)(c1ccccc1)c1ccccc1", "activity change, negative = cytotoxicity": "-21.6% [at 42.5 µM] (inactive)"}, {"smiles": "Nc1ccc(Cl)cc1[N+](=O)[O-]", "activity change, negative = cytotoxicity": "10.4% (inactive)"}, {"smiles": "CC(C)CCCC(=O)O", "activity change, negative = cytotoxicity": "-7.98% (inactive)"}, {"smiles": "CCCCN(CCCC)C(=S)SSC(=S)N(CCCC)CCCC", "activity change, negative = cytotoxicity": "-5.08% (inactive)"}, {"smiles": "O=C1NCCN1", "activity change, negative = cytotoxicity": "8.11% (inactive)"}, {"smiles": "Cc1cc(O)c(C(C)C)cc1Cl", "activity change, negative = cytotoxicity": "-29.2% [at 42.5 µM] (inactive)"}, {"smiles": "O=C(O)c1c(O)c(-c2ccccc2)nc2ccccc12", "activity change, negative = cytotoxicity": "0.795% [at 42.5 µM] (inactive)"}, {"smiles": "CCCCCCCC/C=C\\CCCCCCCC(=O)OC(CO)CO", "activity change, negative = cytotoxicity": "-5.21% (inactive)"}, {"smiles": "O=C(CCCCCCC(=O)Nc1ccccc1)NO", "activity change, negative = cytotoxicity": "-1.22% [at 42.5 µM] (inactive)"}, {"smiles": "Cc1cc(C(=C2C=CC(=Nc3ccc(S(=O)(=O)O)cc3S(=O)(=O)O)C=C2)c2ccc(Nc3ccc(S(=O)(=O)O)cc3)cc2)ccc1N", "activity change, negative = cytotoxicity": "-6.87% [at 42.5 µM] (inactive)"}, {"smiles": "Cc1cc(OI)c(C(C)C)cc1-c1cc(C(C)C)c(OI)cc1C", "activity change, negative = cytotoxicity": "0.496% [at 42.5 µM] (inactive)"}]}]}
